# Assay results from PubChem BioAssay (NCI).
# This is part of a sample that, as a whole, favours compounds with a hit. Of some 83,000 tested, about 20% had one in any assay.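 Single-dose data. Exposure time 48 hours. Values below 10 considered active.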 Values without a mark were called inactive. The source made the active and inactive calls.
# How the values were obtained:
# Experiment in all cases: NCI-60 one-dose screen, 48 h (100 = growth as untreated, 0 = no growth, -100 = all killed)
# Settings in all cases: 10 µM unless noted
# NCI-H23 lung = system: NCI-H23 lung
# NCI-H226 lung = system: NCI-H226 lung
# NCI-H322M lung = system: NCI-H322M lung
# HOP-62 NSCLC = system: HOP-62 NSCLC
# NCI-H460 lung = system: NCI-H460 lung
# HOP-92 NSCLC = system: HOP-92 NSCLC
# NCI-H522 lung = system: NCI-H522 lung
# A549/ATCC NSCLC = system: A549/ATCC NSCLC
# 786-0 renal = system: 786-0 renal
# COLO 205 colon = system: COLO 205 colon
# DU-145 prostate = system: DU-145 prostate
# K-562 leukemia = system: K-562 leukemia
# MALME-3M melanoma = system: MALME-3M melanoma
# MDA-MB-231 breast = system: MDA-MB-231 breast
# RXF 393 renal = system: RXF 393 renal
# SF-268 CNS = system: SF-268 CNS
# SF-295 CNS = system: SF-295 CNS
# SF-539 CNS = system: SF-539 CNS
# UACC-257 melanoma = system: UACC-257 melanoma
# M14 melanoma = system: M14 melanoma
SMILES,growth (NCI-H23 lung),growth (NCI-H226 lung),growth (NCI-H322M lung),growth (HOP-62 NSCLC),growth (NCI-H460 lung),growth (HOP-92 NSCLC),growth (NCI-H522 lung),growth (A549/ATCC NSCLC),growth (786-0 renal),growth (COLO 205 colon),growth (DU-145 prostate),growth (K-562 leukemia),growth (MALME-3M melanoma),growth (MDA-MB-231 breast),growth (RXF 393 renal),growth (SF-268 CNS),growth (SF-295 CNS),growth (SF-539 CNS),growth (UACC-257 melanoma),growth (M14 melanoma)
O=[N+]([O-])c1cc(F)c2cccnc2c1O,87.8%,102%,100%,97.1%,92.1%,104%,60.8%,105%,102%,104%,121%,109%,103%,99.5%,148%,106%,110%,91%,115%,88.5%
CC(=O)N1N=C(c2ccc(C)cc2)CC1c1cn(-c2ccccc2)nc1-c1cccc(Nc2ccnc3cc(Cl)ccc23)c1 (stereo not drawn),79.1%,111%,56.9%,-19.7% (active),15.8%,78.7%,36%,68.4%,52.3%,93.8%,34.3%,15.1%,-2.79% (active),58.9%,67.8%,73.7%,109%,99.4%,106%,87.3%
CC(C)NC(=O)OCC#CCOC(=O)NC(C)C,99.6%,106%,86.8%,104%,108%,105%,89.1%,96.7%,102%,106%,111%,87.9%,92.6%,103%,113%,110%,82.8%,109%,105%,
COc1ccc(-c2cn(-c3cccc(C(=O)/C=C/c4ccc(O)c(OC)c4)c3)c(=O)[nH]2)cc1,62.5%,93.6%,64.8%,113%,31.7%,22.6%,-4.38% (active),31.5%,34.5%,105%,6.8% (active),25.7%,72.5%,38.9%,-60.9% (active),19.1%,15.2%,10.5%,40.3%,
NNC(=O)Cc1ccccc1,93.2%,78.2%,74.2%,92.2%,94.7%,-17.8% (active),77.6%,86.3%,92.1%,112%,104%,56.6%,99.7%,83.7%,126%,86.4%,79.7%,92.5%,122%,
COc1ccc2cc(-c3nc(C)c(C(C)=O)c(-c4ccc(C)cc4)n3)ccc2c1,89.2%,80.1%,87.5%,105%,92.6%,86.2%,81.3%,92.4%,87.9%,102%,107%,125%,91.2%,81%,81.6%,101%,99.6%,89.6%,101%,
Clc1cn2cc(-c3ccc(Cl)c(Cl)c3Cl)nc2s1,92.7%,90.1%,91.9%,86.7%,109%,85.8%,91.4%,103%,99.9%,106%,117%,92.6%,101%,98.5%,99.8%,103%,-71.5% (active),105%,112%,95.3%
CCOC(=O)c1ccccc1SC(C[N+](=O)[O-])c1ccccc1 (stereo not drawn),99.1%,86.2%,116%,118%,107%,90.5%,88.8%,78.7%,98.7%,102%,90.9%,56.8%,98%,96.6%,62.9%,104%,99.7%,90%,84.4%,
CCC(C)C1NC(=O)c2nc(oc2-c2ccccc2)-c2csc(n2)-c2csc(n2)-c2nc(oc2C)-c2coc(n2)CNC(=O)C(C(C)CC)NC1=O (stereo not drawn),-68.2% (active),-55.8% (active),-98.9% (active),-57% (active),-81.4% (active),-83.3% (active),-74.7% (active),-76.6% (active),-73.1% (active),-77.3% (active),-90.6% (active),-66.3% (active),-84.9% (active),-74.4% (active),-72.5% (active),-66.9% (active),-78.9% (active),-80.5% (active),-66.2% (active),-85.2% (active)
CC(=O)N(C)c1ccc(Nc2cc(C)[nH]c3ccc4ncnc4c23)cc1,50.4%,54.8%,77%,54.3%,22.4%,-2.3% (active),22.1%,67.2%,55.8%,53.3%,46.5%,29.5%,82.4%,87.7%,41.7%,55%,76.5%,40.7%,48.2%,76.9%
CC[C@H](Nc1nc(C)nc(N)c1C#N)c1nc2cccc(NCc3ccc(C(=O)NO)cc3)c2c(=O)n1-c1ccccc1,-17.5% (active),-3.97% (active),24.5%,10.1%,2.36% (active),-1.54% (active),-36.4% (active),-31% (active),5.71% (active),0.926% (active),11.2%,2.24% (active),2.94% (active),14.7%,-27.2% (active),12.3%,21.5%,14.6%,-3.98% (active),8.71% (active)
O=c1cc(-c2ccc3c(c2)OCCO3)oc2cc(Cl)ccc12,61%,-12.9% (active),-6.58% (active),1.84% (active),-57.9% (active),-8.2% (active),-12.7% (active),11.2%,-42.8% (active),40.7%,25.6%,35.1%,-16.3% (active),27.3%,55.6%,21.1%,19.6%,-32.7% (active),52.8%,60.6%
O=C1/C(=C\c2cccn2C(=O)c2ccccc2)c2ccccc2N1c1c(Cl)cccc1Cl,75.3%,70.1%,93.7%,99.3%,94.8%,81.5%,70.5%,77.3%,94%,98%,102%,17.4%,82.6%,74.6%,71.7%,66.9%,97.6%,79.4%,90.7%,
CCCCCc1c(C)[nH]c(/C=C2\N=C(c3ccc[nH]3)C=C2CC)c1C,-81% (active),-92.3% (active),-90.2% (active),-72.2% (active),-73.3% (active),-91.8% (active),-88.8% (active),-86.4% (active),-93.6% (active),-87.7% (active),-94.8% (active),-75.8% (active),-74.9% (active),-94.3% (active),-91% (active),-75.8% (active),-70.9% (active),-82.7% (active),-84.2% (active),-96.6% (active)
C=CCn1c(C)nc2cc(Nc3nc(N4CCOCC4)nc4nc[nH]c34)ccc21,106%,88.6%,88.3%,67.8%,94.1%,4.17% (active),88.2%,95.1%,63.1%,97.9%,109%,71%,97.7%,77.7%,85.1%,99%,85%,87.3%,94%,
COCCOCCOCc1n(Cc2ccc3ccccc3n2)c2ccccc2[n+]1Cc1ccc2ccccc2c1,1.03% (active),28.1%,26.8%,11.7%,7.94% (active),-18.2% (active),0.793% (active),22.5%,21.2%,-73.3% (active),24.6%,2.47% (active),-7.52% (active),8.58% (active),-19.9% (active),20%,-12.3% (active),15.8%,-8.67% (active),-0.723% (active)
